Each sequence was assayed against GST-Hu-p50 (Homo sapiens, UniProt P19838 7-356) (assay: protein-binding microarray (PBM); PBM: ~300 nM protein, 6 mM HEPES pH 7.8, 80 mM KCl, 0.5 mM EDTA, 0.5 mM EGTA, 6% glycerol, 35 ng/ul poly-dIdC, 1% milk, 1 h, room temperature; Ap Aiptasia and Nv Nematostella (sea anemones) / Co Capsaspora / Aq Amphimedon (sponge) / Dm Drosophila / Hu human; RHD is the Rel homology domain; high values mean tight binding). Settings: dsDNA, one strand shown.
Chain of GST-Hu-p50 (P19838 7-356): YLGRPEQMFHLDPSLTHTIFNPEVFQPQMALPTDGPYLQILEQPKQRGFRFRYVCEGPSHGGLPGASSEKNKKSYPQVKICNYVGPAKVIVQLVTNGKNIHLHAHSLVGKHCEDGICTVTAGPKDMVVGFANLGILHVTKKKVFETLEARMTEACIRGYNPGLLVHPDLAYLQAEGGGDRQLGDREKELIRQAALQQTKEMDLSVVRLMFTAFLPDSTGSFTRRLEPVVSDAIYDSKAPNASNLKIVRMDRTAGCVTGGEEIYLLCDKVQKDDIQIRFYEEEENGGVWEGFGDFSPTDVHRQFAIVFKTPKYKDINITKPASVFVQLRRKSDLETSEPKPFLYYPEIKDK

Row | Sequence | binding signal
1 | CCGATTAACATCAGGGGTAGGTTTGATGTTAATCGGGTCTTGATTCGCTTGACGCTGCTG | 1.07 z-score
2 | CCGATTAACATCAGGGAATTAAATGATGTTAATCGGGTCTTGATTCGCTTGACGCTGCTG | 2.43 z-score
3 | CCGATTAACATCAGAACATTCCCTGATGTTAATCGGGTCTTGATTCGCTTGACGCTGCTG | 3.65 z-score
4 | CCGATTAACATCAGGGGAAGGGATGATGTTAATCGGGTCTTGATTCGCTTGACGCTGCTG | 3.4 z-score
5 | CCGATTAACATCAAAAATTGCCCTGATGTTAATCGGGTCTTGATTCGCTTGACGCTGCTG | 2.11 z-score
6 | CCGATTAACATCACGGAACTCCCTGATGTTAATCGGGTCTTGATTCGCTTGACGCTGCTG | 3.05 z-score
7 | CCGATTAACATCACGTTATTCCCTGATGTTAATCGGGTCTTGATTCGCTTGACGCTGCTG | 1.05 z-score
8 | CCGATTAACATCAATTTTTCCCATGATGTTAATCGGGTCTTGATTCGCTTGACGCTGCTG | 3.53 z-score
9 | CCGATTAACATCAGGAAGACCCCTGATGTTAATCGGGTCTTGATTCGCTTGACGCTGCTG | 3.37 z-score
10 | CCGATTAACATCAGGGAATTATATGATGTTAATCGGGTCTTGATTCGCTTGACGCTGCTG | 4.39 z-score
11 | CCGATTAACATCAGGGGAAGGAATGATGTTAATCGGGTCTTGATTCGCTTGACGCTGCTG | 3.5 z-score
12 | CCGATTAACATCATTTCCCTTGATGATGTTAATCGGGTCTTGATTCGCTTGACGCTGCTG | 2.51 z-score
13 | CCGATTAACATCAGAATGCCCCCTGATGTTAATCGGGTCTTGATTCGCTTGACGCTGCTG | 4.7 z-score
14 | CCGATTAACATCACCGATTTCCCTGATGTTAATCGGGTCTTGATTCGCTTGACGCTGCTG | 3.65 z-score
15 | CCGATTAACATCAGACATTCCCATGATGTTAATCGGGTCTTGATTCGCTTGACGCTGCTG | 1.02 z-score
16 | CCGATTAACATCACCAATTTCCCTGATGTTAATCGGGTCTTGATTCGCTTGACGCTGCTG | 3.76 z-score
17 | CCGATTAACATCATAATTCCCAATGATGTTAATCGGGTCTTGATTCGCTTGACGCTGCTG | 2.73 z-score
18 | CCGATTAACATCAGGGGGATAGATGATGTTAATCGGGTCTTGATTCGCTTGACGCTGCTG | 3.89 z-score
19 | CCGATTAACATCAGGGAGTTACCTGATGTTAATCGGGTCTTGATTCGCTTGACGCTGCTG | 3.85 z-score
20 | CCGATTAACATCACATCTTTCCCTGATGTTAATCGGGTCTTGATTCGCTTGACGCTGCTG | 2.43 z-score

Row | Sequence | binding signal
21 | CCGATTAACATCAGGTATTCCCATGATGTTAATCGGGTCTTGATTCGCTTGACGCTGCTG | 1.73 z-score
22 | CCGATTAACATCAAGTACTTCCCTGATGTTAATCGGGTCTTGATTCGCTTGACGCTGCTG | 1.17 z-score
23 | CCGATTAACATCAGGGGAGTATATGATGTTAATCGGGTCTTGATTCGCTTGACGCTGCTG | 3.33 z-score
24 | CCGATTAACATCAACTAATTCCCTGATGTTAATCGGGTCTTGATTCGCTTGACGCTGCTG | 2.11 z-score
25 | CCGATTAACATCAAAAAAAATCCTGATGTTAATCGGGTCTTGATTCGCTTGACGCTGCTG | 1.51 z-score
26 | CCGATTAACATCAACTCGGGAAATGATGTTAATCGGGTCTTGATTCGCTTGACGCTGCTG | 1.46 z-score
27 | CCGATTAACATCAGGAAATTTGATGATGTTAATCGGGTCTTGATTCGCTTGACGCTGCTG | 1 z-score
28 | CCGATTAACATCAATTCCCATGATGATGTTAATCGGGTCTTGATTCGCTTGACGCTGCTG | 1.61 z-score
29 | CCGATTAACATCAAGGGAAACCCTGATGTTAATCGGGTCTTGATTCGCTTGACGCTGCTG | 2.93 z-score
30 | CCGATTAACATCAAGAGTTTCCCTGATGTTAATCGGGTCTTGATTCGCTTGACGCTGCTG | 3.64 z-score
31 | CCGATTAACATCAAAAAACCCACTGATGTTAATCGGGTCTTGATTCGCTTGACGCTGCTG | 3.37 z-score
32 | CCGATTAACATCAACAAAGTCCCTGATGTTAATCGGGTCTTGATTCGCTTGACGCTGCTG | 4.3 z-score
33 | CCGATTAACATCAGGGATCACCCTGATGTTAATCGGGTCTTGATTCGCTTGACGCTGCTG | 2.48 z-score
34 | CCGATTAACATCAGAACTTCCCATGATGTTAATCGGGTCTTGATTCGCTTGACGCTGCTG | 1.47 z-score
35 | CCGATTAACATCATGTTGGGAAATGATGTTAATCGGGTCTTGATTCGCTTGACGCTGCTG | 1.47 z-score
36 | CCGATTAACATCACGGAATACCCTGATGTTAATCGGGTCTTGATTCGCTTGACGCTGCTG | 3.41 z-score
37 | CCGATTAACATCAGGGTTTTTTATGATGTTAATCGGGTCTTGATTCGCTTGACGCTGCTG | 4.89 z-score
38 | CCGATTAACATCACATATACCCCTGATGTTAATCGGGTCTTGATTCGCTTGACGCTGCTG | 2.14 z-score
39 | CCGATTAACATCAAAAAAGACCCTGATGTTAATCGGGTCTTGATTCGCTTGACGCTGCTG | 3.95 z-score
40 | CCGATTAACATCACGGGTTTTTCTGATGTTAATCGGGTCTTGATTCGCTTGACGCTGCTG | 3.63 z-score

Reference: article PMC5700166
